These results are taken from PubChem BioAssay AID1159506 (National Center for Advancing Translational Sciences (NCATS), 2015).

Whole data set: some 59,000 sequences, median the read-out near -0.00055, cut for the lowest 2% near -2. The entries come from a sample that favours the lowest values as a whole.

This assay can be described thus: Identification of proteins required for the processing of the EWS-FLI1 nascent transcript.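 Also: robust z of luciferase light less the median z of siRNAs with the same seed.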 As to conditions: TC32 Ewing sarcoma NR0B1-luc vs CMV-luc (EWS-FLI1 target promoter against control promoter), 48 h; screened at 20 nM (by protocol). In a few lines: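 Three siRNAs per gene, each in a separate well at 20 nM, were transfected into TC32 cells bearing either reporter construct. Luminescence was measured two days on, and per-gene comparison relied on seed-corrected Z values.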
UGUUUUUGAAGUUAGAUCU against LOC728999 had a seed-corrected z-score of 1.08.

In the case of UGAAGUUCAGCUACUAGCC against DIMT1, the seed-corrected z-score was -0.104.

For AUGGGUAAGAUGUAUGUUG against ZFAND1, the seed-corrected z-score is -0.296.

As to UACGUGUUGAUUUGUCAGC against ANKZF1, the seed-corrected z-score was 0.382.

With UGGUUAUUAACCACGAAAC against DACH2, the seed-corrected z-score was -2.55.

UGUUCUUGAACUGUAGUAC against RNF40 returned a seed-corrected z-score of 0.119.

The sequence UUUCUGUCCAGCAUAUGUA against SSU72 displayed a seed-corrected z-score of -0.804.

UUCCAAGACAGAAAUGAGG against DNHD1 yielded a seed-corrected z-score of 0.456.

In the case of UUCAGAUGUCCGUCUAUGC against ABLIM3, the seed-corrected z-score is 0.714.

The sequence UAUGCUUUCUUGACAGCCC against KCNAB1 gave a seed-corrected z-score of -4.96.

The sequence AAACUGUGCAAAAGUCUCU against APCDD1L-AS1 showed a seed-corrected z-score of -0.722.

Take UUAGGUGCACCAGUAAGAG against PEX2: the seed-corrected z-score was found to be -1.19.

AUCCGAACCAGGUAGACAC against PRTG had a seed-corrected z-score of 0.374.

Take UAAGACUCAAAGUUCCCAG against LOC642502: the seed-corrected z-score was -0.393.

With UGUUUAGUAGCAGAUCUCC against PSMD6, the seed-corrected z-score was -2.83.

AUCAGAAUCAGGAUAGGCC against RND2: the seed-corrected z-score came out at 0.812.

Consider UGCAUGAUGAGUGAGGUGC against CYP26B1, for which the seed-corrected z-score is -0.927.

Sequence UCUUUGCAAAGGGUAUGCC against IL17RE showed a seed-corrected z-score of -2.02.

For the sequence UUCUGGAUUAUAGUCAUCC against CWC22, the seed-corrected z-score was 0.478.

For the sequence UUGUCUAAUGGUAAAGUGC against LDB2, the seed-corrected z-score amounted to -0.144.

The sequence AAAGUUUAAGCAACCGUCG against RPS23P8 yielded a seed-corrected z-score of 1.69.

As for UAGUUGAGAAGGUCGAAGU against SF3B5, the seed-corrected z-score was -2.5.

In turn, UCCGUUUCCACAUGGUCGC against TEKT4 gave a seed-corrected z-score of 0.747.

Regarding UUUAUGGAUCUAAUUGUCG against CBWD1, the seed-corrected z-score was 0.289.

For the sequence UCGCUUCCCAGAAUUGCUG against GPR65, the seed-corrected z-score is 1.15.

Regarding ACCUUGAUGGUUUUUGAUG against LOC649294, the seed-corrected z-score worked out at 0.0918.

UGUAUUCCAACCUACAAAC against HGSNAT gave a seed-corrected z-score of -0.666.

UUUGUUGGAACCCAAGAGC against BLID came in with a seed-corrected z-score of -2.2.

Take UGAUGUACUGUGGAAGGUC against MAST3: the seed-corrected z-score was -1.59.

For the sequence UUCGGGUUGUUCUUUUUCC against TCHP, the seed-corrected z-score is 0.00716.

For the sequence UGUGCGAGAACAUUCCUGC against HIP1R, the seed-corrected z-score amounted to 0.0278.

Sequence AAACUCAAAAUCCCGUUGC against ZC3H10 had a seed-corrected z-score of 0.108.

Regarding AUAGUUGCGGAUGAAGUCU against KAZN, the seed-corrected z-score was -3.51.

In turn, AUCGCUGUUAAGAAGCUCC against CIITA had a seed-corrected z-score of -0.918.

Sequence UCAGGAGCAAAGCUUCUUC against VNN3 gave a seed-corrected z-score of 0.325.

For the sequence UUUGAUGCCGUCAUCAUCC against TMEM106C, the seed-corrected z-score was 0.22.

Consider AAUCUUCCCAUUCUCGUCC against NAA10, for which the seed-corrected z-score was 0.136.

Turning to UCCUGAUCUAUCCAUAGGC against IFITM3, the seed-corrected z-score worked out at -0.0222.

For the sequence UUUUGAGCCUCAGCACUCC against RGL3, the seed-corrected z-score was found to be -0.0402.

In turn, UAAGGUUAGGUUAGGAAUG against SH3BGRL3 displayed a seed-corrected z-score of -0.0213.

UUGUGGGUGGUGAAGAGGC against EPOR yielded a seed-corrected z-score of 0.293.

Regarding AAAGUAGGACGAGAUGCCG against DDX51, the seed-corrected z-score was 1.06.

Sequence UAGGUUAUGAAAUUAAUCA against MAP6D1 showed a seed-corrected z-score of -2.45.

Turning to AAUUCCAGAAUUACAGGCU against PRAC1, the seed-corrected z-score was -0.113.

Take UCGUGCUACACCAUGAGUC against CTTNBP2: the seed-corrected z-score was determined as 0.0923.

In the case of UUUCACUCAACCAUCAUUG against HOPX, the seed-corrected z-score amounted to -0.598.

In turn, UCUCAUACUUCCCAUGCCC against LSP1 gave a seed-corrected z-score of -0.209.

With UAUUUAGCAAUGCAGAACU against RPP25L, the seed-corrected z-score came to 0.342.

Sequence UUUUCAGUCUCACUAGUUU against MIPEPP3 registered a seed-corrected z-score of 0.623.

For the sequence AUAUGUUCGACUAUCAUGG against KATNBL1, the seed-corrected z-score was -3.24.

Sequence UAUGCGCAGAUGUUACUCG against PAICS showed a seed-corrected z-score of 0.0926.

The sequence UUCGAAAUGCCUGAUAGCC against P3H2 registered a seed-corrected z-score of 0.287.

UGAACCACCAGGGUAUACG against CDH1 yielded a seed-corrected z-score of 1.03.

Consider UAUGUUGUGCGGCUCUCCC against SOX15, for which the seed-corrected z-score is -2.31.

In turn, UAGUUUAACCUUGUCAUCC against CASC4 showed a seed-corrected z-score of -0.368.

Take UAAUAUAUUGUCCAUUUAC against OSTC: the seed-corrected z-score was determined as 0.401.

The sequence UUUCGUAACCCUUCUGGGC against GNPTAB gave a seed-corrected z-score of 0.263.

Regarding UUGGUAGAUAUGAUCUUCG against TCEA3, the seed-corrected z-score was 0.375.

Consider UGGGUGUUCAUGACCUGCC against LMF1, for which the seed-corrected z-score was -2.6.

In the case of UAAUGCGAUACAACUCGAC against COX4I1, the seed-corrected z-score turned out to be 1.65.

As for UCUUGUUCCACCACGUCUC against GRID2, the seed-corrected z-score turned out to be 0.102.

Sequence UCCUAUAGCAGAAUAUUCC against PVRL3 had a seed-corrected z-score of -0.846.

UUCGAUGAAGAAACUCUGC against DOCK11 registered a seed-corrected z-score of 0.27.

For the sequence UGAUGUAAAAUCAAAGGUU against KRT6C, the seed-corrected z-score was 0.491.

For UGUAUUUGAAGACUUUCCC against ZNF485, the seed-corrected z-score was found to be 0.182.

In turn, UAGGUCUUAGGAGUCAUCU against RPL9P25 displayed a seed-corrected z-score of -2.06.

UUCCCGUAAACUUUCUCGC against KLF13 registered a seed-corrected z-score of 0.162.

UAGUAGCAUAGUUCAGUGG against OR51T1: the seed-corrected z-score was found to be 0.179.

Sequence UGAGCUACCAUAUGCUUCA against RBMY1F showed a seed-corrected z-score of -0.266.

AACACUAUUUAGCUCAUUC against TARBP1 had a seed-corrected z-score of 0.0464.

Sequence AAUAGAACAAGGACAGGAC against SAYSD1 returned a seed-corrected z-score of -1.61.

In turn, UAAAGUAAAGAUGUCUUCC against NPIPA1 displayed a seed-corrected z-score of 0.0914.

In the case of UCCGAGAUGAGGUAUUAGG against PPIP5K2, the seed-corrected z-score was found to be 0.207.

On to AUCUGCAUAAUCCUUGUUG against COG2, for which the seed-corrected z-score was -2.77.

UUGUGAACUACUUCUAUCC against AKNA came in with a seed-corrected z-score of 0.00206.

On to AACUAGAAUAAAGAAGAUG against SLC6A9, for which the seed-corrected z-score is 0.0838.

The sequence UUAGAGCUACUGAACUGCC against DHX58 registered a seed-corrected z-score of 0.739.

UCAGAGAUCAAAGAGAAGU against TUBB4A yielded a seed-corrected z-score of 0.356.

Turning to UCUCGAGUUAUGUGGUUGG against RAD51D, the seed-corrected z-score worked out at 0.265.

The sequence UUCUUUAAGUCAAAGUUUC against FEZF2 displayed a seed-corrected z-score of -1.32.

Turning to UUUAUCCUCAAAACUCUCC against C6orf10, the seed-corrected z-score is 0.952.

The sequence UGCUUGAACGUGUCCGUCC against LRRC4B displayed a seed-corrected z-score of -0.284.

UUUCUUAAUGGUGGUGCCC against SLC7A7 returned a seed-corrected z-score of -0.929.

For the sequence UUAUCGAUGUCUUCGUGCC against GCK, the seed-corrected z-score is -0.301.

UCUUGUCGUAGUUCGUGGG against DUS3L displayed a seed-corrected z-score of -2.02.
